# Laboratory results published in PubChem BioAssay.
# Active and inactive are the calls of the source. The rule behind the calls is not given here.
# Biological target: Pantothenate synthetase (Mycobacterium tuberculosis (strain ATCC 25618 / H37Rv)) (UniProt P9WIL5)
# Assay: Recombinant Mtb pantothenate synthetase (PanC) inhibitors, coupled enzyme, confirmatory (AID 375);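 note: 0% = full reaction with vehicle and 100% = no enzyme background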
# Details: coupled enzyme assay; at 10 µM, active compounds read high
# Pantothenate synthetase (Mycobacterium tuberculosis (strain ATCC 25618 / H37Rv)), sequence (P9WIL5 whole entry, looked up): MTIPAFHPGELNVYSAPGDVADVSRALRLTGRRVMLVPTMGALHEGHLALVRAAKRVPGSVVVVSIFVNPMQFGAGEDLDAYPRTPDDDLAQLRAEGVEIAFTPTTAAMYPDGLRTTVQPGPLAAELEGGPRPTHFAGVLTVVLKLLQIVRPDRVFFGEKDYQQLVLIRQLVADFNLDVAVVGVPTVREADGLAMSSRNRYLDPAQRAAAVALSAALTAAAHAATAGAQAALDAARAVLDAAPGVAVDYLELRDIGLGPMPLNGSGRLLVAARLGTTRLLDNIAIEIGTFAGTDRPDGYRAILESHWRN
row,Structure (SMILES),inhibition
1,Cc1cc(NC(=O)CSc2nccn2-c2ccc(Cl)cc2)no1,0% (inactive)
2,CN1CCN(C(=O)CCC(=O)c2ccc(F)cc2)CC1,9% (inactive)
3,CCCCN(CCCNC(=O)C1CCN(S(=O)(=O)CC)CC1)c1ccccc1,0% (inactive)
4,CCN1CCN(Cc2ccc(NC(=O)Nc3ccccc3)cc2)CC1,1% (inactive)
5,CN(c1ccccc1)S(=O)(=O)c1ccc(C(=O)OCC(=O)N2CCOCC2)cc1,7% (inactive)
6,Cc1cc(C)cc(NC(=O)CCNS(=O)(=O)c2ccc3c(c2)oc(=O)n3C)c1,0% (inactive)
7,Cc1c(OCC(F)(F)F)ccnc1CS(=O)c1nc2ccccc2[nH]1 (stereo not drawn),6% (inactive)
8,Cc1ccccc1NC(=O)CSc1nc(N)c(C#N)c(-c2cccs2)c1C#N,0% (inactive)
9,Cc1ccc(N2CCN(S(=O)(=O)N(C)C)CC2)c(C)c1,0% (inactive)
10,COc1ccccc1NC1=NC2(CCCC2)N=C(N)N1,0% (inactive)
11,CCc1ccccc1NC(=O)C(C#N)Cc1cccnc1 (stereo not drawn),0% (inactive)
12,CC1Oc2ccccc2N(CC(=O)N(Cc2ccccc2)Cc2ccccn2)C1=O (stereo not drawn),4% (inactive)
13,CCCc1nnc(NC(=O)NCCN2C(=O)C3C4C=CC(C4)C3C2=O)s1 (stereo not drawn),0% (inactive)
14,O=C(Cn1cnc2c(cnn2-c2ccccc2)c1=O)NCCc1ccccc1,0% (inactive)
15,Cc1csc(NC(=O)CCn2c(=O)oc3ccccc32)n1,1% (inactive)
16,CCCOC(=O)c1[nH]c2c(c1C)C(=O)CC(c1ccc(OC)c(OC)c1)C2 (stereo not drawn),0% (inactive)
17,COc1cc(CNc2ccc(N3CCOCC3)c(C(=O)O)c2)ccc1OCC(N)=O,1% (inactive)
18,CC(=O)NCc1cccc(CNC(C)=O)n1,11% (inactive)
19,CC(=O)NCCn1c(SCC(=O)NCC2CCCO2)nc2ccccc2c1=O (stereo not drawn),0% (inactive)
20,Cc1cc(=O)[nH]c(SCC(=O)NCc2ccco2)n1,0% (inactive)
21,O=C(Nc1ccccc1C(=O)N1CCN(c2ccccc2)CC1)c1ccco1,0% (inactive)
22,COc1ccccc1NC(=O)N1CCN(c2cccc(C(F)(F)F)c2)CC1,4% (inactive)
23,COc1cc(/C=C/C(=O)CC(=O)/C=C/c2ccc(O)c(OC)c2)ccc1O,10% (inactive)
